# PubChem BioAssay AID1159580 (chemical genetic matrix, 2015)
# Out of some 5,500 compounds screened, about 2,000 (36%) were called active. Not shown: some 18% with an inconclusive outcome. This is one part of the list. A number with no mark means an inactive call. Cut-off read from the data, not from the text of the source: active = normalized growth mostly below about 0.91 (no sharp cut-off); inconclusive = no clear call, values can overlap the other calls; inactive = mostly above about 0.92.
# Test: chemical genetic growth profiling, strain panel (AID 1159580);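 note: tested at 20 µM; growth read once vehicle control cultures reached saturation at 30 °C; 1 = growth at the plate median or of vehicle wells; lower values mean less growth of the strain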
# Conditions: S. cerevisiae deletion strains, growth OD
smiles,measurement,setting,value
O=C(/C=C/c1ccc2c(c1)OCO2)Nc1ccc(Br)cc1,normalized growth,"locus YAR019C, strain CDC15, hits give low values",0.962
same,normalized growth,"locus YBL105C, strain PKC1, hits give low values",0.962
same,normalized growth,"locus YBR135W, strain CKS1, hits give low values",0.972
same,normalized growth,"locus YBR136W, strain MEC1, hits give low values",0.961
same,normalized growth,"locus YBR160W, strain CDC28, hits give low values",0.967
same,normalized growth,"locus YDL017W, strain CDC7, hits give low values",0.964
same,normalized growth,"locus YDL028C, strain MPS1, hits give low values",0.962
same,normalized growth,"locus YDL101C, strain DUN1, hits give low values",0.955
same,normalized growth,"locus YDL108W, strain KIN28, hits give low values",0.961
same,normalized growth,"locus YDL132W, strain cdc53, hits give low values",0.96
same,normalized growth,"locus YDL214C, strain PRR2, hits give low values",0.922
same,normalized growth,"locus YDR052C, strain DBF4, hits give low values",0.953
same,normalized growth,"locus YDR054C, strain cdc34, hits give low values",0.958
same,normalized growth,"locus YDR226W, strain ADK1, hits give low values",0.968
same,normalized growth,"locus YDR477W, strain SNF1, hits give low values",0.962
same,normalized growth,"locus YER123W, strain YCK3, hits give low values",0.9
same,normalized growth,"locus YER133W, strain GLC7, hits give low values",0.976
same,normalized growth,"locus YFL009W, strain cdc4, hits give low values",0.954
same,normalized growth,"locus YFL029C, strain CAK1, hits give low values",0.962
same,normalized growth,"locus YFR003C, strain YPI1, hits give low values",0.957
same,normalized growth,"locus YFR019W, strain FAB1, hits give low values",0.987
same,normalized growth,"locus YFR028C, strain CDC14, hits give low values",0.955
same,normalized growth,"locus YGR040W, strain KSS1, hits give low values",0.95
same,normalized growth,"locus YGR052W, strain FMP48, hits give low values",0.909
same,normalized growth,"locus YGR092W, strain DBF2, hits give low values",0.767
same,normalized growth,"locus YHR030C, strain SLT2, hits give low values",0.86
same,normalized growth,"locus YHR079C, strain IRE1, hits give low values",0.872
same,normalized growth,"locus YHR082C, strain KSP1, hits give low values",0.965
same,normalized growth,"locus YHR205W, strain SCH9, hits give low values",0.791
same,normalized growth,"locus YIL147C, strain SLN1, hits give low values",0.962
same,normalized growth,"locus YJL095W, strain BCK1, hits give low values",0.77
same,normalized growth,"locus YJL128C, strain PBS2, hits give low values",0.918
same,normalized growth,"locus YJL157C, strain FAR1, hits give low values",0.974
same,normalized growth,"locus YJR016C, strain ILV3, hits give low values",0.958
same,normalized growth,"locus YJR066W, strain TOR1 (second series), hits give low values",0.972
same,normalized growth,"locus YJR066W, strain TOR1, hits give low values",0.912
same,normalized growth,"locus YKL048C, strain ELM1, hits give low values",0.931
same,normalized growth,"locus YKL067W, strain YNK1, hits give low values",0.932
same,normalized growth,"locus YKL101W, strain HSL1, hits give low values",0.933
same,normalized growth,"locus YKL193C, strain SDS22, hits give low values",0.954
same,normalized growth,"locus YKL203C, strain TOR2, hits give low values",1.03
same,normalized growth,"locus YLR113W, strain HOG1, hits give low values",0.754 (active)
same,normalized growth,"locus YLR133W, strain CKI1, hits give low values",0.96
same,normalized growth,"locus YLR403W, strain SFP1, hits give low values",0.927
same,normalized growth,"locus YML070W, strain DAK1, hits give low values",0.9
same,normalized growth,"locus YMR001C, strain CDC5, hits give low values",0.957
same,normalized growth,"locus YMR205C, strain PFK2 (second series), hits give low values",0.938
same,normalized growth,"locus YMR277W, strain FCP1, hits give low values",0.959
same,normalized growth,"locus YNL006W, strain LST8, hits give low values",0.974
same,normalized growth,"locus YNL020C, strain ARK1, hits give low values",0.955
same,normalized growth,"locus YNL161W, strain CBK1, hits give low values",0.971
same,normalized growth,"locus YNL183C, strain NPR1, hits give low values",0.889
same,normalized growth,"locus YNL207W, strain RIO2, hits give low values",0.953
same,normalized growth,"locus YNL222W, strain SSU72, hits give low values",0.966
same,normalized growth,"locus YNL307C, strain MCK1 (second series), hits give low values",0.854
same,normalized growth,"locus YOL078W, strain AVO1, hits give low values",0.945
same,normalized growth,"locus YOL136C, strain PFK27, hits give low values",0.889
same,normalized growth,"locus YOR061W, strain CKA2, hits give low values",0.973
same,normalized growth,"locus YOR119C, strain RIO1, hits give low values",1.02
same,normalized growth,"locus YOR231W, strain MKK1, hits give low values",0.847
same,normalized growth,"locus YOR329C, strain SCD5, hits give low values",0.963
same,normalized growth,"locus YPL031C, strain PHO85, hits give low values",0.962
same,normalized growth,"locus YPL153C, strain RAD53, hits give low values",0.97
same,normalized growth,"locus YPL204W, strain HRR25, hits give low values",0.95
same,normalized growth,"locus YPL209C, strain IPL1, hits give low values",0.963
same,normalized growth,"locus YPL256C, strain CLN2, hits give low values",0.954
same,normalized growth,"locus YPR025C, strain CCL1, hits give low values",0.958
same,normalized growth,"locus YPR106W, strain ISR1, hits give low values",0.946
same,normalized growth,"locus YPR111W, strain DBF20, hits give low values",0.925
same,normalized growth,"strain NNK1, hits give low values",0.939
same,normalized growth,"strain TSCII, hits give low values",0.968
